Experimental data from PubChem BioAssay (Tox21).
Records with an inconclusive call do not appear. Where a call stands in place of a potency, no number is given. Active and inactive are the calls of the source. Calls come from the whole dose curve; as a rule, active = well fitted cell-killing curve with a large enough effect in the repeat runs; inconclusive = weak or mixed curves, or effect the other way; inactive = flat fitted curve, though single readings scatter.

Assay: cAMP Responsive Elements (CRE) small molecule antagonists, cell-based qHTS assay: qHTS cell viability counter screen (AID 2060913); note: nearly all actives have a fitted effect of over 40% in size
Settings: CRE-bla HEK293T viability, CellTiter-Glo luminescence, 5 h; series mostly up to 92.4 µM
Summary of the method: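 Steps: cells plated and held 18 hrs at 37 C/5% CO2; compounds and NKH477 (0.25 uM final) added; 3 hrs incubation; reporter substrate read; CellTiter-Glo added to measure cytotoxicity by luminescence.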
Potency is the fitted concentration of half-maximal effect.

Row | SMILES | Potency | viability change, negative = cytotoxic
1 | CC(=O)[O][Al] | inactive | 
2 | C=CC(=O)Nc1cc2c(Nc3ccc(F)c(Cl)c3)ncnc2cc1OCCCN1CCOCC1 | inactive | 
3 | O=C(c1ccccc1)C1CCCCC1 | inactive | 
4 | C=CC(=O)OCC1CCCO1 (stereo not given) | inactive | 
5 | CC1(C)[C@H]2CC[C@]1(C)C(=O)C2 | inactive | 
6 | Nc1cccc2c1CN(C1CCC(=O)NC1=O)C2=O (stereo not given) | inactive | 
7 | C[N+]1(C)[C@@H]2CC(OC(=O)[C@H](CO)c3ccccc3)C[C@H]1[C@@H]1O[C@@H]12 (stereo not given in full) | inactive | 
8 | CCNc1nc(NC(C)CC)nc(OC)n1 (stereo not given) | inactive | 
9 | CN(C)c1ccc(C(=N)c2ccc(N(C)C)cc2)cc1 | inactive | 
10 | COC(=O)NN | inactive | 
11 | NC(=O)Cc1cccc2ccccc12 | inactive | 
12 | O=C1NC(=O)c2ccccc21 | inactive | 
13 | CCNc1ccccc1 | inactive | 
14 | CC(C)(C)c1cc(CO)cc(C(C)(C)C)c1O | inactive | 
15 | NC(=O)c1ncn([C@@H]2O[C@H](CO)[C@@H](O)[C@H]2O)n1 | inactive | 
16 | CC(=O)Nc1ccc(C(=O)CCl)cc1 | inactive | 
17 | OCc1cccnc1 | inactive | 
18 | Cc1c(NC(=O)c2cccnc2)c(=O)n(-c2ccccc2)n1C | inactive | 
19 | CCCCCCCCCCCCCCCCI |  | 12.3% [at 18.9 µM] (inactive)
20 | COc1ccc2c(c1)CCCC2=O | inactive | 

Row | SMILES | Potency | viability change, negative = cytotoxic
21 | Cc1sccc1Br | inactive | 
22 | CCCCCCOC(=O)CCC | inactive | 
23 | O=C1CCN(c2ccccc2)N1 | inactive | 
24 | COc1ccccc1OCC(O)COC(N)=O (stereo not given) | inactive | 
25 | O=C1NS(=O)(=O)c2ccccc21 | inactive | 
26 | CCCCCCCCSCC | inactive | 
27 | FC(F)(Cl)C(F)(Cl)Cl | inactive | 
28 | Cc1cccc(C)c1O | inactive | 
29 | C=C[C@H]1CN2CC[C@H]1C[C@H]2[C@H](O)c1ccnc2ccc(OC)cc12 | inactive | 
30 | COc1cc2nc(N3CCN(C(=O)C4CCCO4)CC3)nc(N)c2cc1OC (stereo not given) | inactive | 
31 | CCCCCOc1ccccc1/C(=C\SC)n1ccnc1 | inactive | 
32 | c1ccc2sc(SN3CCOCC3)nc2c1 | inactive | 
33 | CSc1ccc(Oc2ccc(S(N)(=O)=O)cc2CN(C)C)cc1C | inactive | 
34 | CC1(C)O[C@@H]2C[C@H]3[C@@H]4CCC5=CC(=O)C=C[C@]5(C)[C@H]4[C@@H](O)C[C@]3(C)[C@]2(C(=O)CO)O1 | inactive | 
35 | CC(=O)Nc1ccc2c(c1)Cc1cc(NC(C)=O)ccc1-2 | inactive | 
36 | COS(=O)(=O)C(F)(F)F | inactive | 
37 | CCCCC(CC)CN=C(N)NC(N)=NCCCCCCN=C(N)NC(N)=NCC(CC)CCCC (stereo not given) | 21.1 µM (active) | 
38 | O=Cc1c(Cl)cccc1Cl | inactive | 
39 | CC(C)NC(=O)c1ccccc1N | inactive | 
40 | CC(C)=CCCC(C)CC(=O)O (stereo not given) | inactive | 

Assay: cAMP Responsive Elements (CRE) small molecule agonists, cell-based qHTS assay: qHTS cell viability counter screen (AID 2060914);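 note: viability read after 3 h of compound exposure; nearly all actives have a fitted effect of over 50% in size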
Settings: CRE-bla HEK293T viability, CellTiter-Glo luminescence, 5 h; series mostly up to 92.4 µM
Summary of the method: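 Cells are seeded and incubated 18 h, treated with compounds in DMSO for 3 h, read for the bla reporter, then given CellTiter-Glo; luminescence is measured after 30 min at room temperature.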

Row | SMILES | Potency | activity change, negative = cytotoxicity
41 | CC(=O)[O][Al] | inactive | 
42 | C=CC(=O)Nc1cc2c(Nc3ccc(F)c(Cl)c3)ncnc2cc1OCCCN1CCOCC1 | inactive | 
43 | O=C(c1ccccc1)C1CCCCC1 | inactive | 
44 | C=CC(=O)OCC1CCCO1 (stereo not given) | inactive | 
45 | CC1(C)[C@H]2CC[C@]1(C)C(=O)C2 | inactive | 
46 | Nc1cccc2c1CN(C1CCC(=O)NC1=O)C2=O (stereo not given) | inactive | 
47 | C[N+]1(C)[C@@H]2CC(OC(=O)[C@H](CO)c3ccccc3)C[C@H]1[C@@H]1O[C@@H]12 (stereo not given in full) | inactive | 
48 | CCNc1nc(NC(C)CC)nc(OC)n1 (stereo not given) | inactive | 
49 | CN(C)c1ccc(C(=N)c2ccc(N(C)C)cc2)cc1 | inactive | 
50 | COC(=O)NN | inactive | 
51 | NC(=O)Cc1cccc2ccccc12 | inactive | 
52 | O=C1NC(=O)c2ccccc21 | inactive | 
53 | CCNc1ccccc1 | inactive | 
54 | CC(C)(C)c1cc(CO)cc(C(C)(C)C)c1O | inactive | 
55 | NC(=O)c1ncn([C@@H]2O[C@H](CO)[C@@H](O)[C@H]2O)n1 | inactive | 
56 | CC(=O)Nc1ccc(C(=O)CCl)cc1 | inactive | 
57 | OCc1cccnc1 | inactive | 
58 | Cc1c(NC(=O)c2cccnc2)c(=O)n(-c2ccccc2)n1C | inactive | 
59 | CCCCCCCCCCCCCCCCI |  | -9.53% [at 18.9 µM] (inactive)
60 | COc1ccc2c(c1)CCCC2=O | inactive | 

Row | SMILES | Potency | activity change, negative = cytotoxicity
61 | Cc1sccc1Br | inactive | 
62 | CCCCCCOC(=O)CCC | inactive | 
63 | O=C1CCN(c2ccccc2)N1 | inactive | 
64 | COc1ccccc1OCC(O)COC(N)=O (stereo not given) | inactive | 
65 | O=C1NS(=O)(=O)c2ccccc21 | inactive | 
66 | CCCCCCCCSCC | inactive | 
67 | FC(F)(Cl)C(F)(Cl)Cl | inactive | 
68 | Cc1cccc(C)c1O | inactive | 
69 | C=C[C@H]1CN2CC[C@H]1C[C@H]2[C@H](O)c1ccnc2ccc(OC)cc12 | inactive | 
70 | COc1cc2nc(N3CCN(C(=O)C4CCCO4)CC3)nc(N)c2cc1OC (stereo not given) | inactive | 
71 | CCCCCOc1ccccc1/C(=C\SC)n1ccnc1 | inactive | 
72 | c1ccc2sc(SN3CCOCC3)nc2c1 | inactive | 
73 | CSc1ccc(Oc2ccc(S(N)(=O)=O)cc2CN(C)C)cc1C | inactive | 
74 | CC1(C)O[C@@H]2C[C@H]3[C@@H]4CCC5=CC(=O)C=C[C@]5(C)[C@H]4[C@@H](O)C[C@]3(C)[C@]2(C(=O)CO)O1 | inactive | 
75 | CC(=O)Nc1ccc2c(c1)Cc1cc(NC(C)=O)ccc1-2 | inactive | 
76 | COS(=O)(=O)C(F)(F)F | inactive | 
77 | CCCCC(CC)CN=C(N)NC(N)=NCCCCCCN=C(N)NC(N)=NCC(CC)CCCC (stereo not given) | 16.8 µM (active) | 
78 | O=Cc1c(Cl)cccc1Cl | inactive | 
79 | CC(C)NC(=O)c1ccccc1N | inactive | 
80 | CC(C)=CCCC(C)CC(=O)O (stereo not given) | inactive | 
